Screening results deposited in PubChem by National Center for Advancing Translational Sciences (NCATS).
The list is not random: actives were taken first. Their share in the collection is about 3.6%.
KAT2A inh: qHTS Assay for Inhibitors of GCN5L2. Histone acetyltransferase KAT2A (Homo sapiens), Q92830. hit rate 0.21% among 390,000. GCN5L2 HAT assay, ThioGlo1 CoA-SH fluorescence. AID 504327, 2011. Potency, µM (highest dose often 58.9 µM), without a hit: top-dose activity change, negative = inhibition, usual class: inhibitors; also: potency is read from the fitted curve at half-maximal effect; % is scaled to controls: 0 for no effect and ±100 for the full control effect
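Titration-based screen in which CoA formation is detected via maleimide probe ThioGlo1 (50uM) turning fluorescent on thiol reaction; substrates H3(1-25) 75uM and acetyl-CoA 70uM, GCN5L2 20nM, 20 min incubation at room temperature.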
Rango-impB inh: qHTS Assay for Inhibitors of Rango (Ran-regulated importin-beta cargo) - Importin beta complex formation | AID 540263, 2011 | hit rate 0.031% among 340,000 | Rango CFP/YFP FRET sensor + importin beta, 45 min | Potency, µM (doses to about 92.2 µM), inactives show at the highest dose inhibition of complex formation | Importin subunit beta-1 (Homo sapiens), Q14974; calls by dose curve;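 also: potency is read from the fitted curve at half-maximal effect; 0% = DMSO wells and 100% = buffer wells lacking importin beta; nearly all actives have a fitted effect of over 15% in size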
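FRET biosensor Rango (snurportin 1 IBB between N-terminal EYFP and C-terminal Cerulean), 50 nM in PBS/1 mM DTT/0.02% Tween-20/0.1% BSA, preincubated 5 min RT with compound; 0.125 microM importin beta added, 45 min RT, CFP/YFP FRET ratio read.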
PLK1 PBD inh: qHTS for Inhibitors of PLK1-PDB (polo-like kinase 1 - polo-box domain): Primary Screen | Serine/threonine-protein kinase PLK1 (Homo sapiens), P53350 | Plk1 PBD binding of FITC phosphopeptide, fluorescence polarization | AID 720504, 2013 | hit rate 2.8% among 360,000 | Potency, µM, for inactives: max response, negative = inhibition, hits mostly inhibitors; also: potency is read from the fitted curve at half-maximal effect; series mostly up to about 57 µM; % is scaled to controls: 0 for no effect and ±100 for the full control effect; nearly all actives have a fitted effect of over 65% in size
PI5P4K alpha inh: qHTS for Inhibitors of phosphatidylinositol 5-phosphate 4-kinase (PI5P4K); Phosphatidylinositol 5-phosphate 4-kinase type-2 alpha (Homo sapiens), P48426; PI5P4Kalpha enzyme, ADP-Glo luminescence, 60 min; stronger effect = lower value; max response, %; hit rate 1.2% among 330,000; active = max response of -50% or lower; inconclusive = between -30% and -50%; inactive = -30% or higher; also: value at the top dose of about 77 µM; % is scaled to controls: 0 for no effect and ±100 for the full control effect
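Luminescence from ADP-Glo served as readout of PI5P4Kalpha activity in a qHTS format. Reaction: enzyme, substrate, compound, ATP at 5 microM final, 60 min at RT.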
Rango dissoc inh: qHTS Assay for Inhibitors of RanGTP induced Rango (Ran-regulated importin-beta cargo) - Importin beta complex dissociation; AID 540253, 2011; Snurportin-1 (Homo sapiens) + GTP-binding nuclear protein Ran (Homo sapiens) + Importin …; hit rate 0.071% among 340,000; Potency, µM (series often up to 46.1 µM), without a hit: at the highest dose activity change, negative = inhibition; Biochemical FRET Rango-importin beta, RanGTP-induced dissociation; calls by dose curve; also: potency is read from the fitted curve at half-maximal effect; % of control where 0% means no effect; nearly all actives have a fitted effect of over 45% in size
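Two FRET readings bracket the reaction: one 5 min after compound meets Rango–importin beta, another 45 min after RanGTP-RCC1 (0.6 uM Ran, 0.2 uM RCC1, 2 mM GTP) is added. Only the second defines inhibition.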
VDR inhibitor: Inhibitors of the vitamin D receptor (VDR): qHTS | Vitamin D3 receptor (Homo sapiens), P11473 | VDR-SRC2-3 peptide fluorescence polarization, 2 h | Potency, µM, for the others: max response, negative = inhibition, usual class: inhibitors | hit rate 0.93% among 400,000; also: potency is read from the fitted curve at half-maximal effect; % is scaled to controls: 0 for no effect and ±100 for the full control effect
Target sequence (P11473 whole entry, looked up): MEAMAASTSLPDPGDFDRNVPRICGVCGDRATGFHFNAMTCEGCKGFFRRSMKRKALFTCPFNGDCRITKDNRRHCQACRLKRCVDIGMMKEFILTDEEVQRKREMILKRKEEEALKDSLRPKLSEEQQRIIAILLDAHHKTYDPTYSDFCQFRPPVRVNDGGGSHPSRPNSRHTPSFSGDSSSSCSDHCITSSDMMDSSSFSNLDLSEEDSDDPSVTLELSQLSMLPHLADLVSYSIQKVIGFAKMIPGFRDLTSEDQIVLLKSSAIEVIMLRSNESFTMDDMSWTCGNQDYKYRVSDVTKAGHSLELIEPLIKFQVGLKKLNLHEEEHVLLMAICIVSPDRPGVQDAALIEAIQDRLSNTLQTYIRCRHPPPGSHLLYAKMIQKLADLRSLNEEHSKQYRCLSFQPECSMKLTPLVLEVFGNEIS
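VDR–SRC2-3 interaction, FP format. Cmpds 23 nl via pintool, brief spin, 2 h ambient incubation.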
ADP-Glo interf: qHTS for Inhibitors of PI5P4K: ADP-Glo counter assay. shares compounds with PI5P4K alpha inh. ADP-Glo detection counter-screen, luciferase luminescence, no enzyme. Potency, µM (doses to about 76.9 µM), for inactives: at the highest dose activity change, negative = inhibition, usual class: inhibitors. 1,100 tested, under 10 active
* = called active by the depositor; ? = inconclusive; . = no result given. Unless noted, calls follow the shape of the dose curve; as a rule, active = well fitted curve in the direction sought with a large enough effect; inconclusive = small, poorly fitted or top-dose-only effect, or another doubt; inactive = no such curve, though single readings can be large; an effect the other way counts as inactive or inconclusive.

SMILES | KAT2A inh | Rango-impB inh | PLK1 PBD inh | PI5P4K alpha inh | Rango dissoc inh | VDR inhibitor | ADP-Glo interf
c1cncc(-c2nc(NCc3cccs3)c3ccccc3n2)c1 | 1% | 4% | -10% | 5 | 8% | 0% | .
CC(C)Cc1c(O)nc(SCC(=O)N2CCCCCC2)[nH]c1=O | -2% | 7% | 1% | -50* | 10% | 5% | 0%
CCCCNC(=O)c1ccc2nc(-c3cccs3)c(-c3cccs3)nc2c1 | . | . | . | . | . | -21% | .
O=C(c1ccco1)N1CCN(C(=O)c2cc(-c3ccncc3)nc3ccc(Br)cc23)CC1 | . | -3% | -11% | -9 | -8% | 6% | .
COc1ccccc1CNc1nc(Nc2cccc(-c3cnco3)c2)c2sccc2n1 | . | . | -4% | . | . | . | -3%
Cc1nc(NC(=O)c2ccccc2)sc1-c1cc(C(=O)N2CCOCC2)nn1Cc1ccccc1 | . | . | -12% | -55* | . | . | -2%
CCC1CCCCN1C(=O)Cn1nc([N+](=O)[O-])c(Cl)c1C (stereo not drawn) | -3% | 4% | -14% | -50* | 13% | -17% | -1%
COC(=O)C1CCN(C(=O)c2cc(-c3ccco3)nc3ccccc23)CC1 | 8.9µM* | ? | 30µM* | -82* | -13% | -12% | -3%
Cc1ccc(Nc2nc(NCc3ccco3)c3ccccc3n2)cc1 | -10% | 3% | 4% | . | 0% | 0% | -2%
CCOc1ccc(-c2ccc(SC)nn2)cc1 | -4% | -6% | -2% | -50* | -11% | 3% | 16µM*
COc1ccc(OC)c(NC(=O)C2CCCN(S(=O)(=O)c3ccc4[nH]c(=O)ccc4c3)C2)c1 (stereo not drawn) | 1% | . | . | . | . | 4% | .
NC(=O)c1c(NC(=O)CN2CCCC2)sc2c1CCCC2 | 4% | -1% | 3µM* | -53* | -4% | ? | 3%
CC(C)CN(CCNC(=O)CCN1N=C(c2ccccc2)CCC1=O)CC(C)C | 0% | . | . | . | . | -1% | .
O=C(NCc1ccco1)c1ccc(S(=O)(=O)N2CCOCC2)cc1 | -28% | -3% | ? | -53* | -6% | -8% | 0%
O=C(CSc1ncnc2sc3c(c12)CCC3)N1CCOCC1 | -12% | 1% | -23% | -54* | 3% | 1% | -2%
CCCCC1=CC2=C(c3ccco3)C(=O)C(C)(OC(=O)c3ccc(OC)cc3)C(=O)C2=CN1Cc1ccccc1 (stereo not drawn) | -19% | ? | -27% | -71* | ? | ? | -2%
Cc1ccc(-n2ncc(C(=O)NCCCN3CCN(C)CC3)c2C2CCN(C(=O)OC(C)(C)C)CC2)cc1 | 4% | . | . | . | . | 3% | .
CCOC(=O)c1scc(-c2ccc(C)cc2)c1S(=O)(=O)Nc1ccc(F)c(F)c1 | 21% | . | . | . | . | 11% | .
CCC(C)[C@H](NC(=O)NCCC1=CCCCC1)C(=O)OC (stereo partly drawn) | -6% | -6% | -11% | 1 | 1% | -3% | .
Cc1ccc(CNC(=O)Cn2ccn(-c3ccc(F)cc3)c(=O)c2=O)cc1 | 0% | . | . | . | . | 7% | .
CCOc1cccc(NC(=O)CSc2sc3c(O)cc(=O)[nH]c3c2C#N)c1 | -5% | 2% | -25% | -60* | 13% | -16% | 1%
CC(C)(C)c1csc(NC(=O)c2ccc3nccnc3c2)n1 | -14% | -3% | -28% | -52* | -15% | -6% | -5%
COc1ccc(S(=O)(=O)NCCc2sc3nc(-c4ccc(C)cc4)nn3c2C)cc1C | -6% | . | . | . | . | 8% | .
CCOc1ccc(/C=c2\sc3nc(-c4ccco4)nn3c2=O)cc1OCC | -2% | 0% | -26% | -18 | 8% | -15% | .
O=C(Nc1sc2c(c1C(=O)O)CCC2)c1ccccc1Cl | -28% | -3% | -11% | -59* | 13% | 14% | -8%
SMILES | KAT2A inh | Rango-impB inh | PLK1 PBD inh | PI5P4K alpha inh | Rango dissoc inh | VDR inhibitor | ADP-Glo interf
O=C(CCC(=O)c1cccs1)Nc1ncccc1O | -5% | 0% | -13% | -56* | 1% | -14% | -2%
COC(=O)/C(=C1\OC(=O)C(c2ccccc2)C1=O)c1ccccc1 (stereo not drawn) | -11% | . | . | . | . | -1% | .
CN1CCN(C(c2ccccc2)c2ccc(Cl)cc2)CC1 (stereo not drawn) | 1% | 0% | -15% | -52* | -6% | -2% | 1%
CNc1cccc(-c2cccc(O)c2)n1 | . | . | -11% | -6 | . | . | .
Cc1ccc(C(CCN(Cc2ccccc2)C(=O)c2ccco2)c2ccco2)cc1 (stereo not drawn) | ? | -3% | -26% | -58* | -5% | ? | -2%
CCOc1ccc(NC(=O)CN(C)C(=O)c2cc3c(s2)CCC3)cc1OCC | . | . | -26% | -80* | . | . | -5%
N#Cc1c(SCC(=O)Nc2nccs2)sc2c(O)cc(=O)[nH]c12 | ? | -4% | ? | -94* | -6% | 25% | 7%
c1ccc(Cc2nnc3sc(-c4ccco4)nn23)cc1 | -11% | -5% | 21µM* | -51* | 20% | ? | 2%
O=S(=O)(Nc1ccc(Cl)cc1)c1ccc(N2CCOCC2)c(NC(=S)NCCN2CCOCC2)c1 | -17% | 3% | 1.7µM* | -83* | 2% | ? | -8%
COc1cccc(C(=O)Nc2cccc(C(=O)NC3=NN(c4c(Cl)cc(Cl)cc4Cl)C(=O)C3)c2)c1 | ? | -5% | ? | -58* | 3% | -5% | 3%
CCN(CC(=O)N1CCC(C(N)=O)CC1)S(=O)(=O)c1cc(Cl)ccc1Cl | . | 0% | ? | -52* | -10% | -2% | 4%
COc1cc(C(=O)Nc2scc(-c3ccccc3)c2C(=O)O)cc(OC)c1OC | -21% | 4% | -17% | -71* | 16% | -16% | -7%
COc1ccc(S(=O)(=O)c2cnc(SCC(=O)Nc3cc(F)ccc3C)[nH]c2=O)cc1Cl | -4% | . | . | . | . | -6% | .
COc1cc(NC(=S)N2CCN(CCO)CC2)c(OC)cc1Cl | 1% | -6% | -7% | -7 | 1% | -15% | .
O=C(COc1cccc2ccccc12)Nc1ccc(Cl)cc1C(=O)O | -11% | -2% | 27µM* | -54* | 0% | ? | -1%
CN1CCc2nc3sc(C(=O)Nc4ccccc4C(F)(F)F)c(N)c3cc2C1 | -4% | . | . | . | . | 9% | .
